An excerpt weighted towards active compounds, which were near 3.9% of everything screened.
GDH-TPI inh: inhibits GDH-TPI coupling enzymes, artifact for Mtb FBA screen. GDH-TPI coupled enzyme counterscreen, NADH absorbance. inhibition, % at 4.8 µM. actives 1.2% (n = 360,000). AID 588335
BH1578 lux ind: quorum light induction in luxS cqsA deficient V. cholerae; V. cholerae BH1578 lux reporter, luminescence, 6 h; activation, % at 18.7 µM; actives 0.16% (n = 350,000); AID 588436; in the data active = activation mostly above about 9.7%, no sharp cut-off
CCHF vOTU inh: blocks the CCHF virus ovarian tumor domain protease. inhibition, % at 11.5 µM. actives 0.55% (n = 370,000). AID 651958. CCHFV vOTU protease, Pep-AMC fluorescence
Mtb FBA inh: inhibitors of M. tuberculosis fructose-bisphosphate aldolase; purified M. tuberculosis FBA, fluorescence read-out; inhibition, % at 1 µM; actives 2.3% (n = 360,000); in the data active = inhibition above about 27%
Target sequence (P9WQA3 whole entry, looked up): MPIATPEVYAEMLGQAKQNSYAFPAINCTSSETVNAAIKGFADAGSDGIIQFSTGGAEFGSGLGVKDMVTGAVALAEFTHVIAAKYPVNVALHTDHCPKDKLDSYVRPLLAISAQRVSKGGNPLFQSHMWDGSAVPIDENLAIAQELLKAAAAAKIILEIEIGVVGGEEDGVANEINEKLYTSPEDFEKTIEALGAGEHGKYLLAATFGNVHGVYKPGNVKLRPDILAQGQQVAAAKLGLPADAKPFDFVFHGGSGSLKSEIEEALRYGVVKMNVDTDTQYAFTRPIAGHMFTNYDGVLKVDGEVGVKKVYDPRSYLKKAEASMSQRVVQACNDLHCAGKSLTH
Of the large screens only hits and unclear results are named; the others gave an inactive call; ! = a repeat was not active. Cut-off read from the data, not from the text of the source, unless noted: active = inhibition above about 30%; inactive = the rest.

N#CC(C#N)=C1C=CC=CN1/C(=C\c1ccco1)C(=O)c1ccccc1	GDH-TPI inh 34
CC(=O)Oc1ccc(C(=O)Nc2ccccc2C(=O)N2CCCCC2)cc1	none
Cc1ccc(-c2nc3c(c(=O)c4ccccc4n3C)c(=O)n2Cc2ccco2)cc1	GDH-TPI inh 32
Oc1cccc2ccc(/C=C/c3cccs3)nc12	GDH-TPI inh 31
O=c1ncn(-c2cccc([N+](=O)[O-])c2)c2ccccc12	none
Cc1ccsc1/C=N/NC(=O)c1ccc(Cn2cc(Br)cn2)o1	GDH-TPI inh 35.0
COc1cc(-c2nc3ccccc3s2)ccc1O	Mtb FBA inh 150
CCN(CC)CCNc1nc(-c2ccco2)c2c(c1C#N)CC(C)(C)OC2	none
CCc1c(C)c2cc(Cl)c(O)c(CN3CCCC3)c2oc1=O	Mtb FBA inh active
COc1cccc(CNc2nc(NCC3CC3)nc3ccsc23)c1	none
COc1ccc(C2CC(C(C)(C)C)=NN2c2ccc(S(N)(=O)=O)cc2)cc1 (centres undefined)	none
O=C(CCS(=O)(=O)c1ccccc1)Nc1ccc2c(c1)OCO2	none
Cc1cc(C)n2nc(SCc3ccccc3F)nc2n1	Mtb FBA inh active
CCn1cc(/C=C(\NC(=O)c2ccc(OC)c(OC)c2)C(=O)NCCCN2CCOCC2)c2ccccc21	GDH-TPI inh 41
O=C(CSc1nnc(-c2ccc(O)cc2)o1)Nc1ccccc1Br	none
O=C(O)c1ccc(Nc2nc(-c3ccccc3)nc3ccccc23)cc1	GDH-TPI inh 46.6
CCC(c1nc2ccccc2c(=O)n1CCCn1ccnc1)N1C(=O)c2ccccc2C1=O (centres undefined)	none
CN1CCN(C(=O)c2cccc(-c3cccc4nccn34)c2)CC1	none
O=C(NCc1ccco1)c1ccccc1O	none
O=C(COc1ccc2c3c(c(=O)oc2c1)CCC3)N1C[C@H]2C[C@@H](C1)c1cccc(=O)n1C2	none
CCOC(=O)c1sc2nccc(OC)c2c1N=CN(C)C	none
COC(=O)C1=C(C(=O)OC)[C@@H]2N(C)c3ccccc3[C@@]23C[C@@H](C(=O)OC)N(C(=O)CC(C)C)C3=N1	none
O=C(Nc1nc2cc3c(cc2s1)OCCO3)c1ccco1	GDH-TPI inh 35
O=C(CN1C(=O)c2ccccc2S1(=O)=O)c1ccc(O)c(O)c1	GDH-TPI inh 58.6
CN(C)/C=N/c1nc2nccc(-c3cccs3)n2n1	Mtb FBA inh 188
CCOC(=O)N1CCc2c(sc3c2C(=O)NC(c2ccccc2)N3)C1 (centres undefined)	Mtb FBA inh 58.4 (no result: CCHF vOTU inh)
O=C(CSc1nc(-c2ccco2)cc(C(F)(F)F)n1)NCCCN1CCOCC1	none
COC(=O)c1c(N)n(-c2ccc(NC(C)=O)cc2)c2nc3ccccc3nc12	Mtb FBA inh 108.9
COc1ccc2cc(/C(C)=N/NC(=O)c3cc(C)oc3C)ccc2c1	Mtb FBA inh 198
COc1cccc(-c2nc3ccccc3s2)c1O	none
O=C(NCCc1c[nH]c2ccccc12)c1ccc2nc[nH]c2c1	none
Cc1ccc(C(=O)N2CCC(C)CC2)cc1S(=O)(=O)N1CCCCC1	none
Cc1nnc(SCC(=O)N/N=C/c2cc(Cl)c(O)c(Cl)c2)s1	GDH-TPI inh 34.7
O=C(N/N=C/c1c[nH]c2ccccc12)c1ccc(O)c(O)c1	GDH-TPI inh 36
O=C(Cn1nnc(-c2ccc(N3CCOCC3)cc2)n1)c1ccc(F)cc1	none (no result: GDH-TPI inh, BH1578 lux ind, Mtb FBA inh)
O=C(c1ccc2c(c1)OCO2)[C@@H]1[C@@H]2C(=O)N(C3CCCCC3)C(=O)[C@@H]2C2c3ccccc3C=CN21 (some centres undefined)	none
CCc1c(C)c2ccc(O)c(CN(C)C)c2oc1=O	Mtb FBA inh active
Cc1nc(N2CCN(C(=O)c3ccc(Cl)cc3)CC2)c(C#N)c2c1COC(C)(C)C2	Mtb FBA inh 38.1
COc1ccc(-c2cc(C)no2)cc1S(=O)(=O)Nc1ccccc1	Mtb FBA inh 139.2
CCOC(=O)c1cnc2nc(Cc3ccccc3)[nH]n2c1=O	none
CN1CCN(c2ccc(CNC(=O)c3ccc(-c4cnn(C)c4)c4ccoc34)cc2)CC1	none
CNC(=O)C1CC(=O)N/C(=N/N=C(\C)c2cccs2)S1 (centres undefined)	GDH-TPI inh 37
CCOc1ccc(/C=C/c2nc(C#N)c(NCCCN(C)C)o2)cc1	GDH-TPI inh 36
C[C@@H]1CN([C@@H](C)CO)C(=O)CCCn2nncc2CO[C@H]1CN(C)C(=O)Nc1cccc2ccccc12	Mtb FBA inh 28.6
COc1ccccc1CNS(=O)(=O)c1ccc2c(c1)N(C(C)=O)CCO2	none
O=C(Cc1ccc(S(=O)(=O)N2CCOCC2)s1)Nc1cc(C(F)(F)F)cc(C(F)(F)F)c1	none
Cc1cccc2sc(NC(=O)c3ccc(NS(=O)(=O)c4cccs4)cc3)nc12	GDH-TPI inh 32.3
Cc1nonc1OCCNCCNc1ccc([N+](=O)[O-])c2cccnc12	none
CCN(C(=O)CSc1cc(C)c2cccc(C)c2n1)C1CCS(=O)(=O)C1 (centres undefined)	none
COc1ccc(C2CC(c3ccccc3F)=NN2c2ccc(S(N)(=O)=O)cc2)cc1 (centres undefined)	Mtb FBA inh 156
COc1ccc(-c2sc3ccc(N4CCOCC4)cc3c2C#CC2(O)CCCCC2)cc1	none
c1csc(-c2ccnc3ncnn23)c1	Mtb FBA inh 160
O=C(NC1CCCCC1)c1ccc(CS(=O)Cc2ccccc2Cl)o1 (centres undefined)	none
COc1ccc(/C=C/C(=O)NC(=S)NNC(=O)c2ccco2)cc1OC	none
CCOc1cc(/C=C(/C#N)C(=O)Nc2ccc(OC)cc2)ccc1OCc1ccc(C(=O)O)cc1	none
O=C(COc1ccc2ccccc2c1)NCCn1ccc2ccccc21	none
Cc1ccn2cc(-c3cccc([N+](=O)[O-])c3)nc2c1	none
CC1(C)OC(=O)C(=NNc2ccccc2C(=O)O)C(=O)O1	GDH-TPI inh 49.4
O=C(COc1ccc(Cl)cc1Br)Nc1ccncc1	none
CNc1ccc2ncc(-c3cccc(C(=O)N(C)C)c3)n2n1	Mtb FBA inh 155.8
O=C(Nc1nc2cc3c(cc2s1)OCO3)C1=COCCO1	GDH-TPI inh 42
COCc1cc(C)nc(SCC(=O)NCC2CCCO2)c1C#N (centres undefined)	none
O=C(Cn1nc(C(F)(F)F)c2c1CCC2)NC1CCCCC1	none
Nc1nc(Nc2cccc(F)c2)nc(N2CCOCC2)c1[N+](=O)[O-]	GDH-TPI inh 37
CCOC(=O)c1cc2c(ccn2C)n1CC(=O)N(Cc1ccccc1)c1ccc(F)cc1	none
CN1CCN(c2ccc(NC(=O)c3ccc(-c4ccc(Br)cc4)o3)cc2)CC1	none
N=c1c(S(=O)(=O)c2ccc(Br)cc2)cc2c(=O)n3ccccc3nc2n1Cc1ccco1	Mtb FBA inh 130.6
